Laboratory results published in PubChem BioAssay (Tox21).
Results filed as inconclusive are left out. Entries that show only a call come without a potency. Values without a mark were called inactive. The source made the active and inactive calls. Unless noted, calls come from the whole dose curve; as a rule, active = well fitted curve in the direction sought with a large enough effect in the repeat runs; inconclusive = weak or mixed curves; inactive = no such curve, though single readings can be large; an effect the other way counts as inactive or inconclusive.

Legend:
[1] = target: Retinoic acid receptor RXR-alpha (Homo sapiens) (UniProt P19793); experiment: qHTS assay to identify small molecule agonists of the RXR signaling pathway (AID 1159527; calls by dose curve; note: nearly all actives have a fitted effect of over 35% in size)
Chain of Retinoic acid receptor RXR-alpha (Homo sapiens) (P19793 whole entry, looked up): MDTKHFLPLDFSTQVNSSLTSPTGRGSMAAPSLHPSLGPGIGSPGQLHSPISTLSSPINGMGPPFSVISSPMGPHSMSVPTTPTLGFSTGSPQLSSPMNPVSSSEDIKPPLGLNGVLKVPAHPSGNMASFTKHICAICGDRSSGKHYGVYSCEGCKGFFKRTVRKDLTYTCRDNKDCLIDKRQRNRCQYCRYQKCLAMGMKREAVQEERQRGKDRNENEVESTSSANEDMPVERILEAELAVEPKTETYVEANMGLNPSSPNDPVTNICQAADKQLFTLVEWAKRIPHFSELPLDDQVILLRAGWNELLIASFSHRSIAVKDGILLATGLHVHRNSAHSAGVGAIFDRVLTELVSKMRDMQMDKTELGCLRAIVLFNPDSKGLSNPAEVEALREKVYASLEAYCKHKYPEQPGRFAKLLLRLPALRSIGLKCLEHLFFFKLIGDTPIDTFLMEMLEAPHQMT
How it was run: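 Agonist mode; 9-cis retinoic acid positive control. HEK 293T UAS-bla reporter cells, 2% charcoal-stripped FBS, 16 hr compound exposure at 37 C/5% CO2. LiveBLAzer B/G FRET substrate 2 hr RT; ex 405, em 460/530 nm.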

[2] = qHTS assay to identify small molecule antagonists of the retinoid acid receptor (RAR) signaling pathway - cell viability counter screen (AID 1159551); note: nearly all actives have a fitted effect of over 35% in size
How it was run: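 Viability of C3RL4 cells is quantified from ATP by luminescence after 6 h treatment at 37 C with compounds and 1 uM retinol.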

[3] = qHTS assay to identify small molecule antagonists of the retinoic acid receptor (RAR) signaling pathway (AID 1159552; note: nearly all actives have a fitted effect of over 50% in size)
How it was run: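 Luminescence from a RARE luciferase reporter in C3RL4 cells served as read-out. Cells received compounds together with 1 uM final retinol and incubated 6 hr at 37 C before detection reagent was added for 30 min at room temperature.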

[4] = qHTS assay to identify small molecule agonists of the retinoic acid receptor (RAR) signaling pathway (AID 1159553); note: potency is the fitted concentration of half-maximal effect
How it was run: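 Compounds dissolved in DMSO were pinned onto C3RL4 cells seeded the previous day, and plates were held 6 hr at 37 C. RARE-driven luciferase output was then read by luminescence.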

[5] = qHTS assay to identify small molecule antagonists of the estrogen related receptor (ERR) signaling pathway from Tox21 library - cell viability counter screen (AID 1224834); note: nearly all actives have a fitted effect of over 30% in size
How it was run: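 In this quantitative HTS format, ERR cells receive compounds in DMSO and are incubated for 17.5 h at 37 C. Live-cell protease activity is then detected with CellTiter-Fluor.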

[6] = qHTS assay to identify small molecule agonists of the constitutive androstane receptor (CAR) signaling pathway - cell viability counter screen (AID 1224836); note: series mostly up to about 92 µM; nearly all actives have a fitted effect of over 45% in size
How it was run: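 Viability read-out: CellTiter-Fluor fluorescence after 23 h compound exposure at 37 C/5% CO2 in double-stable HepG2-CYP2B6-hCAR cells, with PK11195 present at 0.75 uM final; compounds tested in 15-point titration.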

[7] = qHTS assay to identify small molecule antagonists of the constitutive androstane receptor (CAR) signaling pathway - cell viability counter screen (AID 1224837); note: series mostly up to about 92 µM; nearly all actives have a fitted effect of over 45% in size
How it was run: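 In quantitative HTS format, compounds at 15 concentrations were applied to HepG2 cells double-transfected with hCAR and CYP2B6-2.2kb under 50 nM CITCO stimulation; live-cell protease activity was read after 23 hr via CellTiter-Fluor.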

[8] = target: Nuclear receptor subfamily 1 group I member 3 (Homo sapiens) (UniProt Q14994); experiment: qHTS assay to identify small molecule agonists of the constitutive androstane receptor (CAR) signaling pathway (AID 1224839); note: nearly all actives have a fitted effect of over 15% in size; note: potency is the fitted concentration of half-maximal effect
Chain of Nuclear receptor subfamily 1 group I member 3 (Homo sapiens) (Q14994 whole entry, looked up): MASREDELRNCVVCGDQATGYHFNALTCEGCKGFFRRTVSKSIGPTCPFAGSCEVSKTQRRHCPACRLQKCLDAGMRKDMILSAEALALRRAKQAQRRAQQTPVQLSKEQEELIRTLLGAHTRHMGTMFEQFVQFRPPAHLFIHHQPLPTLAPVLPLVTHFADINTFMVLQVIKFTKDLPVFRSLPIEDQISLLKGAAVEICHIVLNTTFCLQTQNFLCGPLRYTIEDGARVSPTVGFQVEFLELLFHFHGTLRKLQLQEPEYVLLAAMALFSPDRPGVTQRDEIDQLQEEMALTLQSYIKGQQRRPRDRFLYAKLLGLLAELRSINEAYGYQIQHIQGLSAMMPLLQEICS
How it was run: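 Luminescence read-out (ONE-Glo, 30 min, room temperature) from double-stable HepG2-CYP2B6-hCAR cells exposed 24 h to 15-point compound series in presence of 0.75 uM PK11195 final.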

[9] = qHTS assay to identify small molecule antagonists of the estrogen related receptor signaling pathway with the pleiotropic PPARgamma coactivator (PGC) from Tox21 10K library - cell viability counter screen (AID 1224840; active = well fitted cell-killing curve with a large enough effect in the repeat runs, not every such curve was filed as active; note: nearly all actives have a fitted effect of over 40% in size)
How it was run: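 Viability counter screen, PGC/ERR cells: 17.5 h compound exposure at 37 C, CellTiter-Fluor fluorescence endpoint.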

[10] = target: Luciferin 4-monooxygenase (Photinus pyralis) (UniProt P08659); experiment: qHTS assay to identify small molecule inhibitors of firefly luciferase (AID 1224835); note: nearly all actives have a fitted effect of over 25% in size; note: potency is the fitted concentration of half-maximal effect
Chain of Luciferin 4-monooxygenase (Photinus pyralis) (P08659 whole entry, looked up): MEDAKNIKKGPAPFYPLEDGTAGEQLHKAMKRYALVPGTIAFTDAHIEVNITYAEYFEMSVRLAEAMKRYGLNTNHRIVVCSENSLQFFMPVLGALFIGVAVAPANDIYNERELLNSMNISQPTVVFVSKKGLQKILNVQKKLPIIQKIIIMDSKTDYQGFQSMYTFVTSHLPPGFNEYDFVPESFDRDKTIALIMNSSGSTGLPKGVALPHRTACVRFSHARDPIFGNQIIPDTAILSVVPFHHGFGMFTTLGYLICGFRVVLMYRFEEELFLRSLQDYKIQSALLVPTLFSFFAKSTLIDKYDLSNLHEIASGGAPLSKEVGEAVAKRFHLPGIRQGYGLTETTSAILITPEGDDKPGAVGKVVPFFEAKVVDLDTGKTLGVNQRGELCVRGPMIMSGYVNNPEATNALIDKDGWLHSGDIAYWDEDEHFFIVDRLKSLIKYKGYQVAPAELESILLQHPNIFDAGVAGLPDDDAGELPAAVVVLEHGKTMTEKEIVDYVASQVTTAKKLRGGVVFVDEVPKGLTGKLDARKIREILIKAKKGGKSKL
How it was run: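 Biochemical qHTS: compounds run as interplate titrations against purified firefly enzyme, with D-luciferin and ATP each at its KM concentration. Light output recorded by CCD imaging.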

[11] = target: Nuclear receptor subfamily 1 group I member 3 (Homo sapiens) (UniProt Q14994); experiment: qHTS assay to identify small molecule antagonists of the constitutive androstane receptor (CAR) signaling pathway (AID 1224838); note: nearly all actives have a fitted effect of over 40% in size
How it was run: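 CITCO-stimulated (50 nM final) HepG2 cells stably transfected with hCAR and CYP2B6-2.2kb luciferase were exposed to compounds at 15 concentrations for 24 h at 37 C/5% CO2. A luciferase reagent was added and luminescence recorded after 30 min.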

[12] = qHTS assay to identify small molecule agonists of the RXR signaling pathway - cell viability counter screen (AID 1159529); note: series mostly up to about 77 µM; nearly all actives have a fitted effect of over 50% in size
How it was run: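 Luminescence from CellTiter-Glo (30 min, RT) measured viability in the same wells as the beta-lactamase reporter readout. Cells: GeneBLAzer RXR-alpha HEK 293T, 2% charcoal-stripped FBS. Compound exposure 16 hr, 37 C.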

[13] = qHTS assay to identify small molecule antagonists of the estrogen related receptor signaling pathway with the pleiotropic PPARgamma coactivator (PGC) from Tox21 10K library (AID 1224841; call rule not given here; note: series mostly up to about 92 µM; actives are mostly falling curves and most rising ones were filed inactive; nearly all actives have a fitted effect of over 50% in size)
How it was run: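 In the PGC/ERR line, DMSO solutions of test chemicals are pin-delivered to 2,000 cells/well six hours after dispensing. Following eighteen hours' incubation, One-Glo reagent is added and luminescence recorded.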

[14] = qHTS assay to identify small molecule antagonists of the estrogen related receptor (ERR) signaling pathway (AID 1224819; note: potency is the fitted concentration of half-maximal effect; nearly all actives have a fitted effect of over 50% in size)
How it was run: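 ERR reporter cells were plated at 2,000 cells/well and left 6 h at 37 C/5% CO2 before pin-tool transfer of compounds in DMSO. After 18 h at 37 C, One-Glo was added and luminescence was read 30 min later at room temperature.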

[15] = qHTS assay to identify small molecule agonists of the estrogen related receptor (ERR) signaling pathway (AID 1224820)
How it was run: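 After 6 h plating (2,000 cells/well) and 18 h compound treatment at 37 C, ERR cells were lysed with One-Glo and luminescence read after 30 min at room temperature.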

[16] = system: estrogen-related receptor alpha (ERRalpha) with PGC-1alpha coactivator, human; experiment: qHTS assay to identify small molecule antagonists of the estrogen related receptor signaling pathway with the pleiotropic PPARgamma coactivator (PGC) (AID 1224821; calls by dose curve)
How it was run: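 Luminescence from One-Glo luciferase reagent (30 min, room temperature) measured after 18 h compound treatment at 37 °C. Cells carry the PGC/ERR reporter and were seeded 6 h prior to dosing.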

[17] = qHTS assay to identify small molecule agonists of the estrogen related receptor signaling pathway with the pleiotropic PPARgamma coactivator (PGC) (AID 1224823)
How it was run: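 Luminescence from One-Glo reagent (30 min, room temperature) was read after 18 h compound treatment at 37 C of PGC/ERR cells plated 6 h beforehand; compounds delivered in DMSO by pin tool.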

Compound	Potency [1]	Potency [2]	Potency [3]	Potency [4]	Potency [5]	Potency [6]	Potency [7]	Potency [8]	Potency [9]	Potency [10]	Potency [11]	Potency [12]	Potency [13]	Potency [14]	outcome [15]	Potency [16]	Potency [17]
CC1(C)C2=CCCC(C)(C)[C@]23CC[C@H]1C3	inactive	inactive	inactive	inactive	inactive	inactive	inactive	inactive	inactive								
Cc1cc(C(=C2C=CC(=Nc3ccc(S(=O)(=O)O)cc3S(=O)(=O)O)C=C2)c2ccc(Nc3ccc(S(=O)(=O)O)cc3)cc2)ccc1N	inactive	inactive			inactive	inactive	inactive	inactive	inactive	23.2 µM (active)	inactive						
CCOC(=O)N1CCC(n2c(=O)[nH]c3cc(Cl)ccc32)CC1	inactive	inactive	inactive	inactive		inactive	inactive	inactive		inactive							
CCC(C)(O)CCC=C(C)C (configuration not stated)	inactive	inactive			inactive		inactive		inactive	inactive							
Cc1cc(O)c(C(C)C)cc1Cl	inactive		inactive	inactive	inactive	inactive	inactive	inactive	inactive		inactive						
CN(C)C(=O)Nc1ccc(Oc2ccc(Cl)cc2)cc1		inactive	inactive	61.1 µM (active)	inactive	inactive	inactive	30.6 µM (active)	inactive	63.3 µM (active)	inactive	inactive					
CCCOC(=O)c1ccc(C(=O)OCCC)nc1		inactive	inactive	68.6 µM (active)	inactive	inactive	inactive	inactive		35.6 µM (active)	inactive	inactive					
CCCCC(=O)O[C@]1(C(=O)CO)CC[C@H]2[C@@H]3CCC4=CC(=O)CC[C@]4(C)[C@H]3[C@@H](O)C[C@@]21C	inactive	inactive	inactive	inactive	inactive		inactive	inactive	inactive	inactive	inactive		inactive				
O=C(O)c1ccc(CO)o1		inactive	inactive	inactive	inactive	inactive	inactive	inactive		inactive	inactive	inactive					
COCCOC(=O)C1=C(C)NC(C)=C(C(=O)OC/C=C/c2ccccc2)C1c1cccc([N+](=O)[O-])c1 (configuration not stated)														11.9 µM (active)	inactive	17.4 µM (active)	inactive
